Source: PubChem BioAssay AID602310 (National Center for Advancing Translational Sciences (NCATS), 2012)
Among all 410,000 compounds or so, about 310 (0.076%) were called active. Another 2% or so got no clear call; they are omitted. The sample holds actives, similar compounds and a random draw of the others, so the mix is not that of the screen. The call rests on the fitted dose curve; in most records, active means well fitted curve in the direction sought with a large enough effect; inconclusive means small, poorly fitted or top-dose-only effect; inactive means flat fitted curve, though single readings scatter.

Biological target: DNA dC->dU-editing enzyme APOBEC-3G (Homo sapiens) (UniProt Q9HC16)
Assay: qHTS for Inhibitors of Vif-A3G Interactions: qHTS; further: nearly all actives have a fitted effect of over 60% in size;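 on activity, negative = active: hits raise eYFP signal because A3G escapes Vif-driven loss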
Details: HeLa A3G-eYFP + Vif (tagged APOBEC3G with the HIV-1 protein that degrades it), YFP fluorescence, overnight; series mostly up to 46.1 µM; activity, negative = active: at the top concentration
From the text: The recent discovery and characterization of host restriction factors, which provide a potent defense to invading retroviruses, has provided new targets for antiviral drug development. APOBEC3G (A3G) and APOBEC3F (A3F) are potent cytidine deaminases that block HIV-1 replication; HIV-1 expresses the Vif protein, which counteracts A3G and A3F by binding to them and inducing their proteasomal degradation. The Vif-A3G and Vif-A3F interactions provide two potential targets for development of small molecules which can interfere with the ability of Vif to degrade A3G or A3F. […] To identify inhibitors that can interfere with Vif mediated degradation of A3G and A3F, we have developed Hela cell lines that stably express A3G or A3F tagged with eYFP at the C-terminal end (A3G-eYFP or A3F-eYFP, respectively) and Vif. In the absence of an inhibitor, Vif induces degradation of A3G-eYFP and A3F-eYFP, and the cells are not fluorescent. In the presence of an inhibitor, it is expected that Vif will be unable to degrade A3G-eYFP and/or A3F-eYFP, resulting in an increase in yellow fluorescence. In this assays Vif A3G was screened against the Molecular Library Small Molecule Repository (MLSMR). NIH Chemical Genomics Center [NCGC] NIH Molecular Libraries Probe Centers Network [MLPCN] MLPCN Grant: MH093245 Assay Submitter (PI): Vinay Pathak, National Cancer Institute
5 uL of 700 cells/well of A3G-YFP cells are dispensed into black, clear bottom plates. The plates are incubated overnight at 37 deg C. 23 nL of compounds are added by pintool. The plates are incubated overnight at 37 deg C and then read on the TTP Acumen (Ex 488/ Em 500-530).
On the % scale 0 is the no-effect control and ±100 the full control effect; potency means the concentration at half of the fitted maximal effect.

DNA dC->dU-editing enzyme APOBEC-3G (Homo sapiens), sequence (Q9HC16 whole entry, looked up): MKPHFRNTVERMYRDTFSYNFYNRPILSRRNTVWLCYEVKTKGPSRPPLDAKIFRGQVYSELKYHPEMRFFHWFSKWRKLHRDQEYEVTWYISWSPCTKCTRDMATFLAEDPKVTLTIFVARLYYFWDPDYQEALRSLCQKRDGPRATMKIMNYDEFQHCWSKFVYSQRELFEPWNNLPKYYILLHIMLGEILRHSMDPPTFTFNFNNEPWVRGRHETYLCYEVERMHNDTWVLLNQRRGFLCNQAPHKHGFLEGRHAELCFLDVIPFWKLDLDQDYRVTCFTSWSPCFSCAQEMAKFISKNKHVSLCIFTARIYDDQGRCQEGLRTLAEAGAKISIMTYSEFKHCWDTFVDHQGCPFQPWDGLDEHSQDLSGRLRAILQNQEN

Structure (SMILES) | Potency | activity, negative = active
CC/C(=N\NC(=O)c1ccccc1O)c1c(O)n(Cc2ccccc2)c(=O)[nH]c1=O | 10 µM (active) | 
ClCCN(CCCl)c1ccc(C=Nc2ccc(/C=C/c3ccnc4ccccc34)cc2)cc1 |  | -17.1% (inactive)
CCC(=NCCc1ccccc1)c1c(O)n(C2CCCCC2)c(=O)[nH]c1=O |  | -0.155% (inactive)
O=c1[nH]c(=O)n(Cc2ccccc2)c(O)c1/C=N/Nc1c(F)c(F)c(F)c(F)c1F |  | -1.03% (inactive)
